# Measured values taken from PubChem BioAssay AID2057 (The Scripps Research Institute Molecular Screening Center, 2009).
# The campaign covered roughly 320,000 compounds. About 2,100 (0.66%) were called active.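 Rule for the calls: active = inhibition above the mean inhibition of all tested compounds plus 3 SD, set per campaign (cut at about 40% in these data); inactive = the rest.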 The list comes from a sample in which actives are over-represented; it also holds similar structures and randomly drawn compounds.
# Target: Induced myeloid leukemia cell differentiation protein Mcl-1 (Homo sapiens) (UniProt Q07820)
# Assay: inhibitors of MCL1 binding to BIM-BH3, primary screen, biochemical, fluorescence polarization (AID 2057);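 note: 0% = DMSO wells and 100% = unlabeled Bim-BH3 peptide control; higher means more loss of mP so more displacement of Bim peptide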
# Settings: GST-MCL1 / FITC-Bim-BH3 fluorescence polarization; at 10.9 µM; stronger effect = higher value
# Induced myeloid leukemia cell differentiation protein Mcl-1 (Homo sapiens), sequence (Q07820 whole entry, looked up): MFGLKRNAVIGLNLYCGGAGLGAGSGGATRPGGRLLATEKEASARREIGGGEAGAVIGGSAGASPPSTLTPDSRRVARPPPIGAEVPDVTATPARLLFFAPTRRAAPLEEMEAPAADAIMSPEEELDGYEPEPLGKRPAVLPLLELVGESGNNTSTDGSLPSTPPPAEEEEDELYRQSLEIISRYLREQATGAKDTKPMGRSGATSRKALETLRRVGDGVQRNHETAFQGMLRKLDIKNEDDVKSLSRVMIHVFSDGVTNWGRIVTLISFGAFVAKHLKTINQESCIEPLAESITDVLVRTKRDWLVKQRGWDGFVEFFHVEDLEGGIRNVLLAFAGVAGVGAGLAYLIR
row,SMILES,inhibition
1,O=C(O)C1C2CC2CN1C(=O)c1ccc(Cl)cc1Cl (stereo not drawn),0.95% (inactive)
2,O=C(O)c1cc(Cl)c(Cl)cc1C(=O)Nc1cccc2ncccc12,-1.24% (inactive)
3,CCOc1ccc2nc(N3CCCN(C(=O)Nc4ccccc4C)CC3)c(C#N)cc2c1,48.6% (active)
4,COC(=O)[C@H](Cc1ccccc1)NC(=O)Nc1ccc(OC)cc1,2.03% (inactive)
5,Cc1nc(-c2ccc(F)cc2)c(CC(=O)N2CCN(S(=O)(=O)c3ccc(F)cc3)CC2)s1,-0.35% (inactive)
6,Nc1cc(N)nc(SCC(=O)Nc2cccc(S(=O)(=O)N3CCCCC3)c2)n1,-0.58% (inactive)
7,C1=C(N2CCOCC2)/C(=C/c2nc3ccccc3[nH]2)CC1,105% (active)
8,O=C(OCC1O[C@@H](OC(=O)c2cc(O)c(O)c(O)c2)[C@@H](OC(=O)c2cc(O)c(O)c(O)c2)[C@@H](OC(=O)c2cc(O)c(O)c(O)c2)[C@@H]1OC(=O)c1cc(O)c(O)c(O)c1)c1cc(O)c(O)c(O)c1 (stereo partly drawn),74.8% (active)
9,CCN(CC(=O)NCC(=O)Nc1cccc(C)c1C)Cc1ccccc1,-6.88% (inactive)
10,COc1ccc(SCCN2CCN(CC(C)C)CCC2=O)cc1,-4.27% (inactive)
11,c1ccc2c(c1)CSc1sccc1C2=C1CCNCC1,8.84% (inactive)
12,CCCn1c(C2CCCN2c2nc(-c3ccc(OC)cc3)cs2)nc2ccccc21 (stereo not drawn),11.8% (inactive)
13,O=C(CN1CCN(S(=O)(=O)c2ccc(Cl)s2)CC1)N1CCCCC1,5.82% (inactive)
14,CCOC(=O)c1oc2c(CN3CCN(CCO)CC3)c(O)c(CC)cc2c(=O)c1-c1nc2ccccc2s1,-0.61% (inactive)
15,O=C(COC(=O)c1ncc(Cl)c(Cl)c1Cl)NC1CCS(=O)(=O)C1 (stereo not drawn),-1.74% (inactive)
16,COCCOC(=O)c1sc(=S)n(CCOC)c1N,105% (active)
17,Cn1c(-c2ccc(C(F)(F)F)cc2)cc2onc(-c3ccccc3)c2c1=O,4.36% (inactive)

row,SMILES,inhibition
1,CC1(C)CC(=O)C2=C(C1)NCN(CCCN1CCOCC1)C2,-0.98% (inactive)
2,CCCC1=Nc2cc(C(=O)NCc3ccco3)ccc2Sc2ccccc21,-1.97% (inactive)
3,Oc1cc2c(cc1O)CN(C(=S)NCCc1ccc(Cl)cc1)CCC2,34.4% (inactive)
4,CC(C)(C)c1ccc(/C=C2\Oc3c(ccc(O)c3CN3CCN(CCO)CC3)C2=O)cc1,49.7% (active)
5,N/C(=N\OC(=O)CCc1ccccc1)c1ccc(Cl)cc1,64.4% (active)
6,CCNC(=O)CC1C(=O)N(c2ccc(OC)cc2)C(=S)N1CCc1ccncc1 (stereo not drawn),-3.91% (inactive)
7,O=C(O)c1ccc2c3c(cccc13)C(=O)N(OS(=O)(=O)c1ccccc1)C2=O,-8.23% (inactive)
8,Cc1ccc(C(=O)Nc2ccc3c(c2)OCO3)cc1S(=O)(=O)N1CCCCC1,7.58% (inactive)
9,O=C1N[C@@H](Cc2ccccc2)C(=O)N2[C@@H]3N(S(=O)(=O)c4ccc(F)cc4)c4ccccc4[C@]3(Br)C[C@@H]12,8.03% (inactive)
10,COCCn1c(SCC(=O)Nc2nc(C)cs2)nnc1C(C)C,-2.37% (inactive)
11,CC(C)(C)NC(=O)COC(=O)c1cc(Br)ccc1Cl,-2.96% (inactive)
12,COc1ccc(NC(=O)C2=CC(c3ccc(OC)c(OC)c3)=NS(=O)(=O)N2C)cc1,-1.75% (inactive)
13,CSCCC(NC(=O)c1ccc(Cl)cc1Cl)C(=O)NNC(=O)c1csc(N2CCOCC2)n1 (stereo not drawn),12.3% (inactive)
14,Cc1ccc(-c2nc(SCC(=O)Nc3ccccc3OC(F)F)c3c(C)c(C(=O)O)sc3n2)cc1,54.1% (active)
15,CN(C)S(=O)(=O)c1ccc(N/C=C(\[N+](=O)[O-])S(=O)(=O)c2ccccc2)cc1,2.14% (inactive)
16,O=C(Nn1c(-c2ccc(Cl)cc2)nc2ccccc2c1=O)c1cccnc1Cl,5.2% (inactive)
